Screening data from PubChem BioAssay.
Compounds with a hit are over-represented: about 3.9% of the library has one in this group of screens.
HIF-2a block: HIF-2a reporter inhibitors, primary screen, luminescence, 786-0 RCC cells. 786-0 RCC cells HIF-2a reporter, luciferase luminescence, overnight. inhibition, % at 18.8 µM. 0.72% of 360,000 active. AID 624352, 2012;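 active = inhibition of the luminescence signal of 40% or more relative to plate controls, in a single-dose primary screen at 18.75 µM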
HSP90 refold inh: HSP90 inhibitors, primary screen, cell lysate, luminescence. AID 1789, 2009. Heat shock protein HSP 90 (rabbit reticulocyte lysate; luciferase refolding). 0.91% of 290,000 active. Rabbit reticulocyte lysate, luciferase refolding luminescence, 3 h. inhibition, % at 5.6 µM;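 active = inhibition above the screen-wide mean plus 3 SD, computed separately per campaign, cut at about 16% in these data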;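 note: 0% = DMSO wells and 100% = 60 µM geldanamycin wells; inhibitors lower the luminescence because luciferase stays unfolded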
TRAIL sens C8: viability loss with TRAIL in NB7+C8 cells, primary screen, TRAIL sensitizer project, cell-based, ATPlite luminescence | 1% of 360,000 active | AID 624354, 2012 | inhibition (viability loss, TRAIL sensitization), % at 10 µM;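 active = compounds causing at least 50% loss of cell viability in the single-dose screen, relative to plate controls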
TROY NFkB inh: inhibitors of TROY-driven NF-kB signaling, primary screen, Q293 LMP1-TROYcd cells, NF-kB luciferase, uHTS. Q293 LMP1-TROYcd NF-kB luciferase reporter, 4 h. inhibition, % at 10 µM. 0.98% of 360,000 active;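 active = compounds whose plate-normalised and pattern-corrected inhibition of the luciferase reporter signal at the single screening dose is 50% or more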
TWEAK-Fn14 inh: inhibitors of TWEAK-Fn14 signaling, primary screen, luciferase reporter cells, uHTS | 2% of 360,000 active | TWEAK-stimulated Fn14 reporter cells, luciferase luminescence, 8 h | inhibition, % at 10 µM | AID 1159606, 2016; in the data active = inhibition above about 50%
aSyn UTR inh: MLPCN primary screen, SNCA 5' untranslated region; 0.82% of 300,000 active; alpha-synuclein 5'UTR reporter, inhibitor activity; AID 1813, 2009; inhibition, % (tested at 7.5 µM); in the data active = inhibition above about 60%;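 note: H4 neuroglioblastoma cells stably carrying SNCA 5'UTR luciferase fusion; 0% = DMSO wells and 100% = positive control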
Mdm2-MdmX confirm: retested Mdm2-MdmX interaction blockers, confirmation, cell-based, luminescence, single concentration, set 2; shares compounds with HIF-2a block; SaOS-2 split-luciferase Mdm2/MdmX complementation; inhibition, % at 8 µM; 99% of 740 active; AID 504601, 2011;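 active = mean inhibition of the luminescence signal across two replicates at or above 26 percent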
HIF-2a conf: HIF-2a reporter inhibitor retest, confirmation, luminescence, 786-0 RCC cells; shares compounds with HIF-2a block; HIF-2a luciferase reporter luminescence, overnight; inhibition, % at 18.8 µM; 56% of 1,800 active;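 active = mean inhibition across four replicates of at least 40 percent at the single tested concentration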
HIF-1a counter: HIF-1a luciferase reporter signal reduction – MiaPaCa-2 cells, single concentration, counter-screen for HIF-2a inhibitor project, confirmation. 72% of 1,800 active. inhibition, % at 18.8 µM. AID 651589, 2012. shares compounds with HIF-2a block. MiaPaCa-2 HIF-1a luciferase reporter, desferoxamine, overnight;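 active = mean inhibition of the reporter signal across four replicates at the single tested dose of 50% or more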
* hit, by the source's call; i = inactive; · = no result given.

SMILES	HIF-2a block	HSP90 refold inh	TRAIL sens C8	TROY NFkB inh	TWEAK-Fn14 inh	aSyn UTR inh	HIF-2a conf	HIF-1a counter	others
C#CCN(C[C@@H]1[C@@H](OC(=O)NCc2ccco2)[C@@H](OC(=O)NCc2ccco2)Cn2c(=O)ccc(=O)n21)S(=O)(=O)c1ccc(C)cc1	42.7*	·	15.2	18.5	38.0	·	44.3*	107.5*
Cc1cc(C(=O)Nc2ccc3c(c2)CCC3)ccc1[N+](=O)[O-]	-322.2	·	9.8	-57.8	-36.7	-187.4	·	·
CCCC(=O)N(Cc1cc2cc(OC)ccc2[nH]c1=O)c1ccc(OC)cc1	8.7	·	-4.2	8.0	4.5	·	·	·
O=C(NC1CCCC1)C1C(c2ccc(C(F)(F)F)cc2)=Nc2ccccc2N1C(=O)c1ccccc1 (stereo not drawn)	-119.3	·	-3.4	·	·	·	·	·
CC(C)Nc1ccc(Nc2ccnc3cc4ccccc4cc23)cc1	55.3*	-0.8	91.7*	48.4	-10.7	98.7*	·	·	Mdm2-MdmX confirm=103.0*
COc1ccc2c(n1)Sc1nc3ccccc3nc1N2	91.6*	-3.9	77.0*	-18.1	-3.3	-136.0	-245.7	-22.3
Nc1ccc(-c2cc3ccccc3oc2=O)cc1	87.8*	1.7	8.3	60.4*	82.2*	106.4*	97.8*	84.1*
O=C(c1ccccc1)c1nn(-c2ccc(Cl)cc2)c(=O)cc1C(F)(F)F	46.3*	-5.3	23.0	-48.0	74.0*	-219.1	-1.7	106.8*	Mdm2-MdmX confirm=103.0*
COc1cc(CNCCc2ccc(S(N)(=O)=O)cc2)ccc1OCc1ccc(Cl)cc1	74.8*	-0.5	42.8	-9.0	-10.4	-64.2	-7.9	93.5*
C=CCOc1ccccc1CNc1cccc(F)c1	2.8	-3.6	-15.8	2.6	2.3	-48.5	·	·
CCC(C(=O)NC1CCCC1)n1c(-c2ccnc3ccccc23)nc2ccccc21 (stereo not drawn)	10.0	·	3.2	·	·	·	·	·
CC(=O)Nc1cc(-c2cccnc2)cn2c(-c3ccc(F)cc3)cnc12	-2.3	·	-12.0	-10.5	6.2	·	·	·
CC(C)(C)C(=O)/C(=C/c1ccc(Cl)cc1)n1cncn1	92.9*	6.7	6.5	20.1	77.0*	-173.2	88.4*	98.1*
N=c1n(CC(=O)c2ccc(Br)s2)c2ccccc2n1Cc1ccccc1	66.9*	4.0	55.6*	16.2	-8.9	6.5	2.5	106.2*	Mdm2-MdmX confirm=101.9*
Cc1ccc(C)c(CN2C(=O)c3ccccc3S(=O)c3ccc(C(=O)N4CCN(c5ccccn5)CC4)cc32)c1 (stereo not drawn)	8.3	0.1	34.4	11.1	-9.4	-17.5	·	·	Mdm2-MdmX confirm=101.2*
CCOc1cc(CNCCc2ccc(S(N)(=O)=O)cc2)ccc1OCc1ccc(Cl)cc1	85.5*	3.6	72.8*	29.2	86.1*	97.5*	3.3	102.4*
C#CCN(C[C@@H]1[C@@H](OC(=O)NCC2CCCCC2)[C@@H](OC(=O)NCC2CCCCC2)Cn2c(=O)ccc(=O)n21)S(=O)(=O)c1ccc(C)cc1	96.7*	·	92.8*	73.9*	106.9*	·	99.3*	107.3*
COc1ccc(C(=O)NCCc2ccc(F)cc2)cc1OC	-96.1	-0.5	-7.5	-23.6	-3.3	-10.3	·	·
CS(=O)(=O)c1ccc(Oc2ccc(-c3nnco3)cc2)c([N+](=O)[O-])c1	9.3	-0.6	-20.1	-4.3	34.5	9.9	·	·
CCCNC(=O)COC(=O)c1ccccc1C(=O)c1ccc(Cl)c([N+](=O)[O-])c1	83.5*	1.8	-9.2	66.6*	99.4*	-30.7	42.4*	104.5*	Mdm2-MdmX confirm=103.0*
O=C(CCCN1C(=O)S/C(=C\c2ccccc2)C1=O)NNC(=O)c1ccccc1O	90.5*	7.8	13.9	23.9	34.6	83.4*	89.6*	97.2*
COC(=O)[C@@]1(Cc2ccc(OC)cc2)[C@@H]2C(=CC(=O)[C@H]2CC(=O)C(=O)N2CCCC2)CN1C(=O)c1ccccc1	77.2*	5.5	17.1	10.8	41.9	·	69.3*	84.5*
COc1cc2c(OC(C)=O)c3c(c(-c4ccc5c(c4)OCO5)c2cc1OC)C(=O)OC3	-46.4	-5.7	15.8	-17.8	-103.4	113.0*	·	·	Mdm2-MdmX confirm=88.2*
Oc1ccc(C(=Nc2ccccc2)c2ccccc2)c(O)c1	6.9	·	8.2	-30.5	-25.4	·	·	·
N#CC1(C(N)=O)OC12CCS(=O)(=O)c1ccccc12 (stereo not drawn)	0.6	·	4.3	-3.8	12.9	·	·	·
SMILES	HIF-2a block	HSP90 refold inh	TRAIL sens C8	TROY NFkB inh	TWEAK-Fn14 inh	aSyn UTR inh	HIF-2a conf	HIF-1a counter	others
O=C(NCc1ccccc1)c1nc(S(=O)(=O)Cc2ccccc2)ncc1Cl	84.7*	6.6	31.7	69.5*	81.5*	50.6	90.5*	70.1*
O=C(NCc1ccc2c(c1)OCO2)c1nc(S(=O)(=O)Cc2ccccc2F)ncc1Cl	87.7*	-2.6	30.5	76.1*	78.9*	42.0	68.2*	70.3*	Mdm2-MdmX confirm=102.5*
O=C(CSc1ccccc1)Nc1ccc(N2CCN(c3ccccc3)CC2)c(F)c1	4.0	-3.4	-4.3	-3.8	-1.3	-22.8	·	·
CC(=O)Nc1nc(-c2ccc3c(c2)CC(C)N3C(=O)C2CC2)c(C)s1 (stereo not drawn)	-119.4	-1.9	1.5	-0.6	12.0	-295.2	·	·	Mdm2-MdmX confirm=98.7*
CCOCCCNC(=O)/C(C#N)=C/c1ccc(Cl)c([N+](=O)[O-])c1	92.1*	3.9	4.3	-3.0	10.8	-22.5	21.8	101.7*
Clc1ccccc1CN(Cc1ccccc1)c1ncnc2nc[nH]c12	23.1	-2.6	-9.5	26.5	6.4	8.3	·	·
Cc1ccc(S(=O)(=O)N2C[C@@H](C)[C@]3(C2)[C@H](O)[C@H](OC(=O)NCc2ccccc2F)C[C@H]2C(=O)N(c4ccccc4)C(=O)[C@H]23)cc1	-11.6	·	12.1	2.5	-1.1	·	·	·
CCOC(=O)c1cccc(COC(=O)c2cccc(-c3nnc(-c4ccccc4)o3)c2)c1	46.9*	-5.2	-1.8	-77.9	8.6	-22.2	51.2*	-65.2
CN1CCN(C(=O)c2ccc3c(c2)N(C)C(=O)/C(=C/c2cccc(Cl)c2)S3)CC1	-0.2	-0.3	19.7	9.9	14.3	-34.5	·	·
CCOC(=O)/C(=C/c1ccc(OC(F)F)cc1)C1=Nn2c(nnc2-c2ccc(Cl)cc2)SC1	87.7*	·	90.4*	90.7*	106.5*	·	43.1*	105.3*
COc1ccc(Cl)cc1Nc1nc(Cl)nc(NCCO)n1	12.7	·	2.6	4.9	5.6	·	·	·
CN(C)CCNc1ncnc2c1ncn2[C@H]1CN(Cc2cccs2)C[C@@H](CO)O1	-1.7	·	-8.5	0.8	-15.1	·	·	·
COC(=O)C1=CN(c2ccc(F)cc2)C(N)=C(C#N)C1c1cccc(OC)c1OC (stereo not drawn)	2.2	·	-2.9	·	·	·	·	·
